PubChem BioAssay
The source made the active and inactive calls. Unless noted, how the calls were made is not given here.

Experiments:
[1] = system: XIP peptide (Xip251-270) binding; assay: XIP fragment 251-270 binding compounds – biochemical, small-molecule microarray, fluorescence 635/667 nm, 0.1 µg/mL protein, primary screen (AID 1182); conditions: fluorescent protein binding, 635 nm, higher = more signal, called active from +8 up or from −8 down
[2] = system: XIP peptide (Xip251-270); assay: compounds binding XIP fragment 251-270 – biochemical, small-molecule microarray, fluorescence 635/667 nm, 0.5 µg/mL protein, primary screen (AID 1183); conditions: fluorescence 635 nm, higher = more signal
[3] = blood-stage malaria parasite viability loss – strain 3D7, DAPI fluorescence, 100 nL, primary screen (AID 1184);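 further: parasites grown inside human red blood cells in medium with human serum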; conditions: P. falciparum 3D7 growth, 3 d, higher = more signal
[4] = biological target: Homeobox protein Hox-A13 (Mus musculus) (UniProt Q62424); assay: disruptors of Hoxa13 oligonucleotide interaction – biochemical, fluorescence polarization, labeled oligonucleotide, primary screen (AID 1185); conditions: Hoxa13:DNA binding, 15 min, higher = more signal, called active from +8 up or from −8 down
[5] = blockers of DNA damage checkpoint Chk1 activation – imaging, HeLa, hydroxyurea, phospho-Chk1 antibody, percent positive cells, primary screen (AID 1186); conditions: hydroxyurea-induced phospho-Chk1 immunofluorescence imaging, higher = more signal
[6] = blockers of DNA damage checkpoint Chk1 activation – imaging, HeLa, hydroxyurea, phospho-Chk1 nuclear intensity, primary screen (AID 1187); conditions: hydroxyurea-induced phospho-Chk1 immunofluorescence imaging, higher = more signal

Chain of Homeobox protein Hox-A13 (Mus musculus) (Q62424 whole entry, looked up): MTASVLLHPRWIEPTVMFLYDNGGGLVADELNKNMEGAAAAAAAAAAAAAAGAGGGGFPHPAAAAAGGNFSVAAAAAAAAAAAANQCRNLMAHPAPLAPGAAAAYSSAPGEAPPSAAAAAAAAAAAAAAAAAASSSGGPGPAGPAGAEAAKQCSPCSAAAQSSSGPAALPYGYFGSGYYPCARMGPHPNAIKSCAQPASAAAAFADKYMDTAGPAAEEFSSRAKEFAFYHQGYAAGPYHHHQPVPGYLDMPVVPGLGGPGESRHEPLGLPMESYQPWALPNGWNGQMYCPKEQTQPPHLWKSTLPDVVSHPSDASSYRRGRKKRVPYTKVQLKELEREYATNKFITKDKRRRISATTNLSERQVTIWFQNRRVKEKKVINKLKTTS

Structure (SMILES) | composite z-score [1] | composite z-score [2] | z-score [3] | z-score [4] | z-score [5] | z-score [6]
COC(=O)C1=CC(CCCO)=CC(c2ccc(CN3CCCC3)cc2)N(C)C=C1C(=O)OC (stereo unspecified) | 0.736 (inactive) | 0.873 | 0.34 | -6.09 (inactive) | -0.118 (inactive) | -0.428 (inactive)
COc1ccc([Si](C)(C)[C@H]2[C@H](CC(=O)N3CCC[C@H]3CO)O[C@@]3(C(=O)N(C)c4ccccc43)[C@@H]2C)cc1 | -0.216 (inactive) | 0.924 | 1.07 | -3.41 (inactive) | -0.529 (inactive) | -0.766 (inactive)
C=C(COC)/C(=C/C[C@@H](OC(C)=O)c1cccc(OCCO)c1)c1cnc2ccccc2c1 | 0.281 (inactive) | 0.21 | -3.1 | -5.52 (inactive) | 0.271 (inactive) | -0.181 (inactive)
COCCOC(=O)N1C(=O)[C@@]2(c3ccccc31)[C@H](C(=O)Nc1nc3ccccc3s1)[C@H]1C(=O)O[C@H](c3ccccc3)[C@H](c3ccccc3)N1[C@@H]2c1ccccc1OCCO | 0.238 (inactive) | 0.801 | -1.68 | -0.587 (inactive) | 0.152 (inactive) | 0.367 (inactive)
CCCCC(=C=CC[C@@H](O)c1ccccc1OCCO)C[C@@H](O)c1ccccn1 | 0.161 (inactive) | 0.338 | -1.48 | -5.1 (inactive) | -0.0323 (inactive) | -0.123 (inactive)
CC(C)(C)OC(=O)CC[C@]1(C(=O)N2CCOCC2)COC(c2ccc(OCCCO)cc2)=N1 | -0.199 (inactive) | 0.0906 | 0.33 | -3.78 (inactive) | -0.16 (inactive) | -0.0926 (inactive)
O=C1O[C@H](c2ccccc2)[C@H](c2ccccc2)N2[C@H]1[C@@H](C(=O)Nc1nc3ccccc3s1)[C@]1(C(=O)Nc3ccccc31)[C@H]2c1ccccc1OCCO | 1.18 (inactive) | 0.758 | -1.08 | 2 (inactive) | 0.153 (inactive) | 0.65 (inactive)
COCCCNC(=O)[C@@]1(c2ccc([N+](=O)[O-])cc2)CC(=O)N(C2CCCCC2)[C@@H]1c1ccc(CO)cc1I | 0.266 (inactive) | 0.728 | -0.768 | -4.5 (inactive) | 0.237 (inactive) | 0.36 (inactive)
C=CCNC(=O)[C@@H]1[C@H]2C(=O)O[C@H](c3ccccc3)[C@H](c3ccccc3)N2[C@H](c2ccc(OCCO)cc2)[C@@]12C(=O)Nc1ccc(C#CC3=CCCCC3)cc12 | 1.45 (inactive) | 0.799 | -1.39 | 1.89 (inactive) | 0.269 (inactive) | 0.273 (inactive)
[N-]=[N+]=NCc1ccccc1[C@H]1OC(c2ccc(OCCCO)cc2)=N[C@@]1(CCS(=O)(=O)c1ccccc1)C(=O)O | -0.0179 (inactive) | 0.446 | 0.0638 | -5.36 (inactive) | -0.0059 (inactive) | -0.587 (inactive)
C=CCNC(=O)[C@@H]1[C@H]2C(=O)O[C@H](c3ccccc3)[C@H](c3ccccc3)N2[C@H](c2ccc(O)cc2)[C@@]12C(=O)N(C(=O)OCCOC)c1ccc(C#CCC(C(=O)OC)C(=O)OC)cc12 | 0.891 (inactive) | 0.756 | -1.7 | -1.28 (inactive) | -0.0611 (inactive) | -0.187 (inactive)
COC(=O)C(CC#Cc1ccc2c(c1)[C@]1(C(=O)N2)[C@H](c2ccc(OCCO)cc2)N2[C@H](c3ccccc3)[C@H](c3ccccc3)OC(=O)[C@H]2[C@@H]1C(N)=O)C(=O)OC | 0.372 (inactive) | 0.657 | -0.983 | -1.34 (inactive) | -0.143 (inactive) | -0.303 (inactive)
CC(C)(C)OC(=O)CC[C@@]1(C(N)=O)N=C(c2ccc(OCCCO)cc2)O[C@@H]1c1ccccc1CN=[N+]=[N-] | -0.015 (inactive) | 0.297 | 1.1 | -4.71 (inactive) | 0.3 (inactive) | 0.317 (inactive)
COc1ccc(-c2cc3c(c(CCc4ccccc4)n2)[Si](C(C)C)(C(C)C)O[C@H]3c2ccccc2)cn1 | -0.269 (inactive) | -0.179 | -1.41 | -1.35 (inactive) | -0.0745 (inactive) | -0.194 (inactive)
O=C1C2C=CC(C(O)C3CCCCC3)N(Nc3ccccc3F)C2C(=O)N1c1ccccc1 (stereo unspecified) | 0.352 (inactive) | 0.738 | -0.193 | 0.182 (inactive) | 0.0253 (inactive) | 0.0942 (inactive)
Cc1c(NC(=O)/C(C#N)=C/C=C/c2ccc([N+](=O)[O-])cc2)c(=O)n(-c2ccccc2)n1C | 1.97 (inactive) | 0.77 | -0.363 | -4.12 (inactive) | -0.023 (inactive) | 0.501 (inactive)
COc1ccc([Si](C)(C)[C@H]2[C@H](CC(=O)N3CCC[C@H]3CO)O[C@@]3(C(=O)N(C)c4c(Br)cc(C)cc43)[C@@H]2C)cc1 | 1.14 (inactive) | 0.341 | -1.56 | -5.84 (inactive) | 0.27 (inactive) | 0.523 (inactive)
O=C(NCC(F)(F)F)[C@@H]1c2ccccc2C(=O)N(Cc2cc(C(F)(F)F)cc(C(F)(F)F)c2)[C@H]1c1ccc(CO)cc1 | -0.398 (inactive) | 0.637 | 0.362 | -2.44 (inactive) | -0.373 (inactive) | -0.356 (inactive)
COCCOC(=O)N1C(=O)[C@@]2(c3cc(C#CCCO)ccc31)[C@H](c1ccc(O)cc1)N1[C@H](c3ccccc3)[C@H](c3ccccc3)OC(=O)[C@H]1[C@@H]2C(=O)NC[C@H](O)c1ccccc1 | 0.395 (inactive) | 0.859 | 0.0019 | -2.51 (inactive) | 0.0615 (inactive) | 0.345 (inactive)
CCCCCCCCCCC(O)C1C=CC2C(=O)N(C)C(=O)C2N1Nc1ccccc1 (stereo unspecified) | 1.04 (inactive) | -1.39 | -0.0339 | -2.87 (inactive) | 0.999 (inactive) | 0.135 (inactive)
CCCCC=C[C@@H](NC(=O)C(C)(C)C)c1ccccc1 | 1.38 (inactive) | 0.324 | -0.501 | -0.258 (inactive) | 0.579 (inactive) | -0.124 (inactive)
